Results as given in PubChem BioAssay AID1359 (The Scripps Research Institute Molecular Screening Center, 2008).
“And” between values parts separate entries of the source, which are not always exact repeats. Identical values can stand only once. Hit rate of the full screen: of about 220,000 compounds, about 970 (0.44%) were called active. No stated cut-off is given here; in the data, active means activation above about 27%; inactive means the rest. For the sample, actives were picked, then their nearest neighbours and some compounds at random.

What follows are compounds tested against Neuropeptide Y receptor type 2 (Homo sapiens) (UniProt P49146) (assay: NPY-Y2 potentiators or agonists, primary screen, cell-based (AID 1359;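 further: cells stimulated with NPY near EC25 plus isoproterenol at EC100; 0% = vehicle plus submaximal agonist and 100% = vehicle plus saturating agonist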)). Settings: cells expressing NPY-Y2, potentiator/agonist read-out; at 3.6 µM; hits give high values.
Sequence of Neuropeptide Y receptor type 2 (Homo sapiens) (P49146 whole entry, looked up): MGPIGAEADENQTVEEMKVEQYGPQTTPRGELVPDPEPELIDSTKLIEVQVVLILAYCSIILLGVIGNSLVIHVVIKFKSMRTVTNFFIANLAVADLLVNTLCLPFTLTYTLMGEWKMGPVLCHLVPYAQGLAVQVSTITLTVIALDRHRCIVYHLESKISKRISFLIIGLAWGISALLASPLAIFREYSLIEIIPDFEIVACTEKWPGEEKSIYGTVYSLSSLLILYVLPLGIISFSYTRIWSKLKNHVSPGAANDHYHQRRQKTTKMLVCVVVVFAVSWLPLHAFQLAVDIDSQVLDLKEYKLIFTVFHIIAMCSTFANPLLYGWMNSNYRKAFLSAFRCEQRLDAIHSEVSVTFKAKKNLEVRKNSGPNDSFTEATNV

activation, inactive:
Cc1cccc(-c2nc3c(c(SCC(=O)N4CCOCC4)n2)CCCC3)c1 -7.06%
Cc1ccccc1/[N+]([O-])=C/c1ccncc1 -7.27%
CCC(=O)c1ccc(N2CCN(C(=O)c3cc([N+](=O)[O-])ccc3F)CC2)c(F)c1 -2.53%
OC(COCc1ccco1)CN1CCN(c2ccccc2)CC1 (configuration not stated) -8.6%
COc1cccc(NC(=S)NC(=O)c2c(Cl)c(C)nn2C)c1 -1.69%
O=C(Nc1cccc(S(=O)(=O)N2CCCCC2)c1)c1ccc2c(c1)OCO2 1.87%
CCOc1ccc(C(=O)NC2CCN(CC(=O)NCc3cccs3)CC2)cc1 13.5%
CCN(C(=O)COc1cccnc1[N+](=O)[O-])C1CCS(=O)(=O)C1 (configuration not stated) -0.31%
COC(=O)c1cc(N2CCNCC2)nc2ccccc12 17%
COc1ccc(CC(=O)NCc2nnc(SCC(=O)Nc3ncc(C)s3)n2C)cc1 -1.91%
O=C(NC(=S)Nc1cccc2c(O)cccc12)c1cccc(Br)c1 -15.3%
O=C(Nc1ccccc1)N1CCN(C2c3ccccc3-c3ccccc32)CC1 -13.1%
COc1ccc(N2C(=O)C(CC(=O)Nc3ccc(F)cc3)N(CCc3cccs3)C2=O)cc1 (configuration not stated) 4.57%
Cc1nn(CCOc2ccc(Br)cc2)c(C)c1[N+](=O)[O-] 14.5%
Cc1ccccc1OCC(O)CN1CCN(c2ccccn2)CC1 (configuration not stated) 17.9%
CCCC1OC23CCCCC2C(C#N)(C#N)C1(C#N)C(=N)O3 (configuration not stated) 7.5%
CC1CCCCC1NC(=O)/C(C#N)=C/C=C/c1ccccc1[N+](=O)[O-] (configuration not stated) -5.09%
O=C(c1c(Cl)cccc1Cl)N1CCN(c2cccc3[nH]ccc23)CC1 6.12%
Cc1ccccc1CSc1nnc(-c2ccccc2)c(=O)[nH]1 -5.69%
OC(c1ccccc1)c1nccn1Cc1ccccc1 (configuration not stated) 3.61%
CC(=O)c1c(C)[nH]c(C(=O)COC(=O)c2cccc(S(=O)(=O)N(C)c3ccccc3)c2)c1C 10.4%
O=C(CCC(=O)NNc1nc2ccccc2c2nc(-c3ccccc3)nn12)NCCCN1CCCC1=O -1.14%
CC(C)(C)OC(=O)N/N=C/c1ccc(C(=O)O)cc1 10%
C/C=C/C=C/C(=O)OCC(=O)Nc1ccc(Cl)cc1 -15.7%
CCOC(=O)c1c(C)nc2c(c1C)c(=O)oc1ccccc12 -26.5%
Cc1cccn2c(CN(C)C3CCCc4ccccc43)c(C(=O)N3CCOCC3)nc12 (configuration not stated) -13.5%
COc1cc(N2C(=O)c3ccccc3C2=O)c(Cl)cc1C(=O)OCC(=O)N1CCOCC1 -10.6%
CC(=O)c1cccc(NC(=O)Nc2ccc(C)cc2)c1 6.31%
O=c1c2c3c(sc2n(CCN2CCCC2)c(=O)n1Cc1ccccc1)CCCCC3 -17.9%
Cc1c(C(=O)NCCCc2ccccc2)cccc1[N+](=O)[O-] 2.52%
Cc1ccc(NC(=O)CC(=O)Nc2ccc(C)cc2)cc1 -4.26%
COc1ccc(CN2CCN(Cc3cn(C)nc3-c3ccccc3)CC2CCO)c(C)c1C (configuration not stated) -18%
CC(C)(O)C#Cc1ccc(C(=O)N2CCC(C(N)=O)(N3CCCCC3)CC2)cc1 14.8%
CCOC(=O)/C(=C\c1ccc([N+](=O)[O-])cc1)C(=O)c1cc(C(C)=O)c(Nc2ccccc2)s1 -2.39%
CCCCNC(=S)N/N=C1\CCCCc2ccccc21 2.42%
CCN(C(=O)COC(=O)c1cc(S(=O)(=O)N2CCc3ccccc32)ccc1OC)C1CCS(=O)(=O)C1 (configuration not stated) -3.32%
CC(=O)C1C(c2ccc(Cl)cc2)NC(=O)NC1(O)C(F)(F)F (configuration not stated) -6.52%
Cn1c(=O)c(Sc2ccc(Cl)cc2)c(O)c2ccccc21 -8.34%
Cc1ccc(NC(=O)C(=O)NCc2ccc(/C=N/NC(=O)c3c(C)nc4cc(C)ccn34)o2)cc1 12.4%

activation, active:
Cc1cccc(C)c1Nc1c(-c2ccccc2O)nc2ncccn12 56.5%
OC(COc1cccc2ccccc12)CN1CCN(c2ccccn2)CC1 (configuration not stated) 58.3%
COc1ccc2[nH]c3ccc(OC)cc3c2c1 65.6%
COc1ccccc1OCCNCC(O)COc1cccc2[nH]c3ccccc3c12 (configuration not stated) 99.4% and 97.9%
CN(C)S(=O)(=O)c1ccc(NC(=O)COC(=O)c2n[nH]c3ccccc23)cc1 32.2%
Oc1c(Cl)cc(Cl)c(Cl)c1Cc1c(O)c(Cl)cc(Cl)c1Cl 56.1%
CN(C)c1ccc(CNC2C3CC4CC(C3)CC2C4)cc1 (configuration not stated) 31.8%
Cc1ccc(CCNC(=O)C2CCN(S(=O)(=O)N3CCCC3)CC2)cc1 104%
